The values below come from PubChem BioAssay.

A short description of the assay: sensitizers of A549 cells to miR-34 induction, primary screen, imaging, A549 dox-inducible miR-34, nuclei and caspase counts (AID 1347080). Also: test concentration not given here. The settings on record: A549 miR-34 inducible, Hoechst nuclei count, 48 h; measured here: relative caspase fold change +Dox/-Dox.
Take `CC(NC(=O)Cc1cc(F)cc(F)c1)C(=O)NC1C(=O)N(C)c2ccccc2-c2ccccc21` (stereo unspecified): the fold change is 0.674. To `COc1cc2c(cc1Cc1cccc(Cl)c1F)c(=O)c(C(=O)O)cn2C(CO)C(C)C` (stereo unspecified) belongs 1.26; to `CC(C)OC(=O)C(C)N[P@](=O)(OCC1OC(n2ccc(=O)[nH]c2=O)[C@](C)(F)C1O)Oc1ccccc1` (stereo partly specified), 0.639. With `CC1CC(=O)NN=C1c1ccc(NN=C(C#N)C#N)cc1` (stereo unspecified) the figure was 1.15. To `CC(C)(CO)c1cc2cc(NC(=O)C3(c4ccc5c(c4)OC(F)(F)O5)CC3)c(F)cc2n1CC(O)CO` (stereo unspecified) belongs 1.56; to `CCCC(C)NC(=O)c1ccc(Cl)c(Cl)c1` (stereo unspecified), 0.485. `COC1O[C@H]2O[C@@]3(C)CC[C@H]4[C@@H](C)CC[C@@H]([C@H]1C)[C@@]24OO3` (stereo partly specified): the fold change is 1.37. Regarding `C[C@]12CC[C@H]3c4ccc(O)cc4CC[C@H]3[C@@H]1CC(O)C2O` (stereo partly specified), the fold change was found to be 0.677. To `CNC(=C[N+](=O)[O-])NCCSCc1ccc(CN(C)C)o1` belongs 0.82; to `CC(O)[C@@H]1C(=O)N2C(C(=O)O)=C(SC3CNC(CNS(N)(=O)=O)C3)C(C)[C@@H]12` (stereo partly specified), 0.831; to `CC(C)C(N)C(=O)OCC(CO)OCN1C=NC2C(=O)NC(N)=NC21` (stereo unspecified), 0.625. On to `O=C(NN=Cc1ccc([N+](=O)[O-])o1)c1ccc(O)cc1`, for which the fold change came to 0.454.

For `COc1cc(CCc2cc(NC(=O)c3ccc(N4CC(C)NC(C)C4)cc3)n[nH]2)cc(OC)c1` (stereo unspecified), the fold change was found to be 0.948. With `O=C(NC1CCN(CCCCC2(C(=O)NCC(F)(F)F)c3ccccc3-c3ccccc32)CC1)c1ccccc1-c1ccc(C(F)(F)F)cc1` the figure was 0.667; with `COc1cc2ncnc(Sc3nnc(C)s3)c2cc1OC`, 0.244; with `C=CCNC1=C2CC(C)CC(OC)C(O)C(C)C=C(C)C(OC(N)=O)C(OC)C=CC=C(C)C(=O)NC(=CC1=O)C2=O` (stereo unspecified), 1.05. To `Cc1nc(NC(=O)N2CCCC2C(N)=O)sc1-c1csc(C(C)(C)C)n1` (stereo unspecified) belongs 0.607. As to `Cc1cn(C2CC(O)C(CO)O2)c(=O)[nH]c1=O` (stereo unspecified), the fold change was 1.28.

Consider `COc1ccc2cc1Oc1ccc(cc1)CC1c3cc(c(OC)cc3CCN1C)Oc1c(OC)c(OC)cc3c1C(C2)N(C)CC3` (stereo unspecified), for which the fold change worked out at 0.992.

Turning to `CCOC(=O)C(CCc1ccccc1)NC1CSC(c2cccs2)CN(CC(=O)O)C1=O` (stereo unspecified), the fold change came out at 0.5.

Consider `CC(=O)SC1CC2=CC(=O)CC[C@]2(C)[C@@H]2CC[C@@]3(C)[C@@H](CC[C@]34CCC(=O)O4)[C@H]12` (stereo partly specified), for which the fold change is 0.8. To `CCNc1nc(Nc2cc(F)c(C(=O)N3CCOCC3)cc2OC)ncc1C(F)(F)F` belongs 0.418.

In the case of `CN1CCN(C(=O)c2cc3cc(Cl)ccc3[nH]2)CC1`, the fold change was found to be 0.614. As to `CC1=NN(c2ccc(C(=O)O)cc2)C(=O)C1=Cc1ccc(-c2cc(C)c(C)cc2[N+](=O)[O-])o1`, the fold change turned out to be 0.511.

`O=C(O)C1OC(Oc2cc3oc(-c4ccccc4)cc(=O)c3c(O)c2O)C(O)C(O)C1O` (stereo unspecified): the fold change was determined as 1.12.

Turning to `NC(Cc1c[nH]c2ccc(O)cc12)C(=O)O` (stereo unspecified), the fold change amounted to 0.739.
